# Data from PubChem BioAssay AID652099 (National Center for Advancing Translational Sciences (NCATS), 2013).
# Calls of active or inactive are those of the source.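 The calls were made as follows: active = Gaucher patient macrophages show a phagocytic index close to or matching that of healthy macrophages; inactive = the rest.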
# Assay: Extended Characterization of Activators of N370S glucocerebrosidase as a Potential Chaperone Treatment of Gaucher Disease: Phagocytosis Index
# Conditions: Gaucher iPSC macrophages, phagocytosis of fluorescent E. coli particles
# Source text: Glucocerebrosidase (GCase) catalyzes the hydrolysis of beta-glucocerebroside (GC) to glucose and ceramide in lysosomes. Mutations in the glucocerebrosidase gene result in Gaucher disease, an autosomal recessive lysosomal storage disorder. Many of the mutations encountered in patients with Gaucher disease are missense alterations that may cause misfolding, decreased stability and/or mistrafficking of this lysosomal protein. […] These inhibitors include iminosugar analogs and other inhibitors that were discovered as part of previous work. However, the enhancement of enzyme activity by the chaperone action of an enzyme inhibitor must be balanced against the direct inhibition of the enzyme. […] In this extended characterization of our probe, we have further characterized the activity of probes in relevant models of Gaucher disease. This assay examine phagocytosis in patient-derived macrophages following compound incubation. NIH Chemical Genomics Center [NCGC] NIH Molecular Libraries Probe Production Centers Network [MLPCN] MLPCN Grant: MH086442 Assay Submitter (PI): Ellen Sidransky, NHGRI
# HMacs and iMacs, plated in black 96-well clear bottom plates, were treated, washed and incubated for 2 hrs with 100 µl of fluorescein-labeled E. coli BioParticles (Vybrant Phagocytosis Assay, Invitrogen).
row,Structure (SMILES),outcome
1,C#Cc1ccc(NC(=O)c2cnn3c(C)cc(C)nc23)cc1,active; similar to control
